# From publication PMC5540273 (PLoS ONE, 2017)
# Values joined by “and” are separate entries in the source; they are usually repeats but may differ in a detail not shown here. Equal entries are not always repeated. Where two headings read alike, the source gives them in different places.
# Columns and labels:
# DRAK1 = tested on: T1, DRAK1; conditions: n = 1
# T1 construct: gene STK17A
# DRAK2 = tested on: T2, DRAK2; conditions: n = 1
# T2 construct: gene STK17B
# DYRK1A = conditions: n = 1
# DYRK1B = conditions: n = 1
# DYRK2 = conditions: n = 1
# EGFR = conditions: n = 1
# EIF2AK1 = conditions: concentration: 1 μM, replicates: in singlicate; n = 1
# EPHA1 = conditions: n = 1
# EPHA2 = conditions: n = 1
# EPHA3 = conditions: concentration: 1 μM, replicates: in singlicate; n = 1
# [1] = concentration: 1 μM, replicates: in singlicate
# [2] = concentration: 1 μM,replicates: in singlicate, 1 µM
# 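Further: KINOMEscan kinase panel screen.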
SMILES,%Inh (DRAK1; [1]) [%],%Inh (DRAK2; [1]) [%],%Inh (DYRK1A; [1]) [%],%Inh (DYRK1B; [1]) [%],%Inh (DYRK2; [1]) [%],%Inh (EGFR; [1]) [%],%Inh (EIF2AK1) [%],%Inh (EPHA1; [1]) [%],%Inh (EPHA2; [1]) [%],%Inh (EPHA3) [%],%Inh (DRAK1; 1 µM) [%],%Inh (DRAK2; 1 µM) [%],%Inh (DRAK1; [2]),%Inh (DRAK2; [2]),%Inh (DYRK1A; [2]),%Inh (DYRK1B; [2]),%Inh (DYRK2; [2]),%Inh (EGFR; [2]),%Inh (EPHA1; [2]),%Inh (EPHA2; [2])
Cc1c(O)cccc1Nc1ccnc2ccc(C(F)(F)F)cc12.Cl [GW466413],14,0,29,0,0,28,0,77,11,3,,,,,,,,,,
Fc1cc(Cl)ccc1Nc1ccnc2cc(-c3ccc(CN4CCCCC4)o3)ccc12 [GW560116],33,0,0,0,9,27,0,43,6,33,,,,,,,,,,
CS(=O)(=O)c1ccc(-c2nc3n(c2-c2ccncc2)CCC3)cc1 [SKF-105942],0,0,20,0,5,5,13,1,6,0,,,,,,,,,,
Cc1nnc(-c2ccc3occ(-c4ccc(S(C)=O)cc4)c3c2)[nH]1 (stereo not drawn),26,41,19,7,45,0,0,0,0,0,,,,,,,,,,
Nc1ncnc2[nH]c(-c3ccccc3)nc12 [AH5015],5,0,46,15,68,25,100,16,23,0,,,,,,,,,,
COc1ccccc1-c1ccc2c(NC(=O)C3CC3)n[nH]c2n1 [SB-711239],5,0,12,16,2,2,0,0,18,0,,,,,,,,,,
Cc1cccc(-c2cc(Nc3ccncc3)c3ccccc3n2)n1 [GSK223675],0,0,8,0,18,17,0,4,0,0,,,,,,,,,,
CCn1c(-c2ccccn2)nc2cnccc21 [SB-736398],5,8,19,11,0,15,0,21,6,0,,,,,,,,,,
O=C1NC(=O)C(N2CCc3ccccc32)=C1c1ccccc1Cl [SB-373598],0,0,18,0,6,25,0,10,27,12,,,,,,,,,,
O=C(O)COc1ncnc2cc(-c3ccc4[nH]ncc4c3)sc12,,,67,41,66,0,0,15,10,10,83,99.3,,,,,,,,
COc1cc2nccc(Nc3ccc(NC(=O)c4ccc(C)cc4)c(O)c3)c2cc1OC.Cl [GW440132],0,0,11,7,18,0,0,17,8,0,,,,,,,,,,
Cc1cc(NCC(c2ccccc2)c2ccccc2)nc(NCc2ccc(C(F)(F)F)cc2)n1 [GW497681],0,0,0,0,3,10,0,0,3,0,,,,,,,,,,
Cn1cncc1-c1ccc2ncnc(Nc3ccc(OCc4ccccc4)cc3)c2c1 [GW320571],6,0,12,3,0,99.3,96.7,25,17,0,,,,,,,,,,
COc1ccc(C2=C(Nc3cccc(C(=O)O)c3)C(=O)NC2=O)cc1 [SB-390765],19,7,9,0,20,0,11,7,9,11,,,,,,,,,,
Cl.NC(=O)c1cccc(Nc2nccc(Nc3ccc(Oc4cccc(Cl)c4)c(Cl)c3)n2)c1 [GW659008],13,0,5,4,13,96.9,0,0,0,5,,,,,,,,,,
Fc1cccc(COc2nnc(-c3ccc4c(c3)CCO4)o2)c1,6,33,44,65,3,6,0,0,0,0,,,,,,,,,,
CC(=O)Nc1nc2cnc(Nc3cc(NC(=O)c4cccc(CCC#N)c4)ccc3C)nc2s1,0,0,0,42,0,6,21,0,34,0,,,,,,,,,,
Cn1ccc2ncnc(Oc3ccc(NC(=O)Nc4ccccc4)cc3)c21,0,0,6,40,0,3,22,7,0,0,,,,,,,,,,

SMILES,%Inh (DRAK1; [1]) [%],%Inh (DRAK2; [1]) [%],%Inh (DYRK1A; [1]) [%],%Inh (DYRK1B; [1]) [%],%Inh (DYRK2; [1]) [%],%Inh (EGFR; [1]) [%],%Inh (EIF2AK1) [%],%Inh (EPHA1; [1]) [%],%Inh (EPHA2; [1]) [%],%Inh (EPHA3) [%],%Inh (DRAK1; 1 µM) [%],%Inh (DRAK2; 1 µM) [%],%Inh (DRAK1; [2]),%Inh (DRAK2; [2]),%Inh (DYRK1A; [2]),%Inh (DYRK1B; [2]),%Inh (DYRK2; [2]),%Inh (EGFR; [2]),%Inh (EPHA1; [2]),%Inh (EPHA2; [2])
O=C(Nc1n[nH]c2cc(-c3cccc(F)c3F)ccc12)C1CC1 [SB-733894],0,0,2,0,14,12,23,13,16,18,,,,,,,,,,
O=C(Nc1n[nH]c2nc(-c3nccs3)c(Br)cc12)C1CC1 [SB-742251],0,0,30,0,36,0,1,0,0,0,,,,,,,,,,
Clc1cc(Cl)cc(Nc2ccnc(Nc3cc(Cl)cc(Cl)c3)n2)c1 [GSK175726],0,6,0,19,0,38,0,54,46,21,,,,,,,,,,
O=C(Nc1ccccc1)Nc1cccc(Oc2ccc3nccn3n2)c1,0,1,0,45,0,33,0,14,30,34,,,,,,,,,,
O=C(Nc1ccc2c(c1)OCO2)NC1CCN(c2ccnc(Nc3ccc(F)cc3)n2)C1 (stereo not drawn) [GSK1379724],0,0,27,0,3,0,0,18,16,0,,,,,,,,,,
Cl.O=C(Nc1cccc(-c2nn3ncccc3c2-c2ccnc(Nc3cccnc3)n2)c1)c1c(F)cccc1F [GSK312879],1,0,22,18,6,98.9,17,4,0,2,,,,,,,,,,
COC(=O)c1c(-c2ccccc2)c2cc(C(=O)O)ccc2c(=O)n1Cc1ccccc1,0,0,7,32,0,0,0,0,3,15,,,,,,,,,,
Cc1csc(-c2nc(Nc3ccncc3)c3ccccc3n2)n1 [GW869640],10,0,18,0,29,1,14,0,0,30,,,,,,,,,,
COc1ccc(Nc2nccc(NCCNC(=O)Nc3ccccc3F)n2)cc1 [GSK1379901],2,0,19,0,6,20,10,33,25,0,,,,,,,,,,
NC(=O)c1nnc2ccccc2c1N,41,33,29,16,39,0,0,14,10,0,,,,,,,,,,
CS(=O)(=O)c1ccc(-c2c(-c3ncn[nH]3)sc(N3CCOCC3)c2C#N)cc1,8,0,1,0,14,12,21,24,19,0,,,,,,,,,,
Cc1ccc(-c2cc(-c3c[nH]nc3-c3ccccn3)ccn2)cc1 [GW684088],12,0,11,6,0,6,0,0,0,49,,,,,,,,,,
Cn1ccc2ncnc(Oc3ccc(Nc4nc5ccccc5[nH]4)cc3)c21,0,2,0,5,0,0,0,0,0,2,,,,,,,,,,
Cc1ccc(NC(=O)Nc2cccc(Cl)c2)cc1-c1ccc(C(=O)Nc2ccncc2)cc1 [GSK1398468],0,0,1,21,0,24,0,6,3,0,,,,,,,,,,
Cc1c(Cn2ccn3c(=O)cc(N4CCOCC4)nc23)cccc1C(F)(F)F [GSK2289044],0,0,10,21,14,40,2,9,13,27,,,,,,,,,,
CSc1nn2c(=O)cc(N3CCOCC3)nc2n1Cc1cccc(C(F)(F)F)c1C [GSK2363608],,,,,,,0,,,0,,,0% and 17%,0% and 8%,23% and 21%,8% and 13%,16% and 14%,36% and 20%,28% and 9%,5% and 0%
COc1ccc(CNC(=O)NC2CCN(c3ccnc(Nc4cc(OC)c(OC)c(OC)c4)n3)C2)cc1 (stereo not drawn) [GSK1379748],10,0,6,32,0,31,0,1,14,0,,,,,,,,,,
Cc1cc(N2Cc3ccccc3C2)nc(Nc2ccc(S(=O)(=O)N3CCOCC3)cc2)n1.Cl [GSK1669917],17,0,11,19,0,23,0,0,19,0,,,,,,,,,,
